Inconclusive results are not listed. Where a call stands in place of a potency, no number is given. Unmarked numbers belong to inactive results. Active and inactive are the calls of the source. The call rests on the fitted dose curve.
assay: Primary qHTS for Vero E6 cytotoxicity: counterscreen for inhibitors of SARS-S pseudo-typed particle cell entry (AID 1479150); settings: cell viability; series mostly up to 57.1 µM; activity change, negative = cytotoxicity: at the top concentration
Potency means the concentration at half of the fitted maximal effect.

| SMILES | activity change, negative = cytotoxicity | outcome | Potency |
| --- | --- | --- | --- |
| CNC(=O)c1cnn(-c2nc(N)c3ncn([C@@H]4O[C@H](CO)[C@@H](O)[C@H]4O)c3n2)c1 | -15.5% |  |  |
| OC[C@H]1O[C@@H](O[C@@H]2[C@@H](CO)O[C@](O)(CO)[C@H]2O)[C@H](O)[C@@H](O)[C@H]1O |  | inactive |  |
| Cc1cccc(N(C)C(=S)Oc2ccc3c(c2)C2CCC3C2)c1 (stereo not drawn) | -4.06% |  |  |
| CCO[C@@H]1O[C@H](C(COCc2ccccc2)OCc2ccccc2)[C@H](OCc2ccccc2)[C@H]1O (stereo partly drawn) |  | inactive |  |
| CCC(=O)c1ccc(O)cc1 |  | inactive |  |
| C[C@H]1C[C@H]2[C@@H]3CCC4=CC(=O)C=C[C@]4(C)[C@@]3(Cl)[C@@H](O)C[C@]2(C)[C@@]1(O)C(=O)CO |  | inactive |  |
| CN1[C@@H]2CC[C@H]1CC(NC(=O)n1c(=O)[nH]c3ccccc31)C2 (stereo partly drawn) |  | inactive |  |
| CC(=O)OCC1=C(C(=O)O)N2C(=O)[C@@H](NC(=O)CSc3ccncc3)[C@H]2SC1 |  | inactive |  |
| CC(=O)CCC(=O)O |  | inactive |  |
| CN(C)C(=O)Oc1cccc([N+](C)(C)C)c1 |  | inactive |  |
| C#C[C@]1(OC(C)=O)CC[C@H]2[C@@H]3CCC4=C/C(=N/O)CC[C@@H]4[C@H]3CC[C@@]21CC |  | inactive |  |
| Cc1cccc(C)c1NC(=O)C(C)N (stereo not drawn) | -5.52% |  |  |
| CC(=O)/C=C/C=C1/C2CCC(C2)C1(C)C (stereo not drawn) |  | inactive |  |
| CN(C)CCn1nnnc1SCC1=C(C(=O)O)N2C(=O)[C@@H](NC(=O)Cc3csc(N)n3)[C@H]2SC1 | -11.3% |  |  |
| CCOC(=O)c1cccc(N)c1 |  | inactive |  |
| O=C1C(CCS(=O)c2ccccc2)C(=O)N(c2ccccc2)N1c1ccccc1 (stereo not drawn) | 0.762% |  |  |
| O=C(O)C(=O)Nc1cccc(-c2nn[nH]n2)c1 | -6.55% |  |  |
| CC(=C(CCOC(=O)C(C)C)SSC(CCOC(=O)C(C)C)=C(C)N(C=O)Cc1cnc(C)nc1N)N(C=O)Cc1cnc(C)nc1N |  | inactive |  |
| O=C1c2cccc(O)c2C(=O)c2c(O)cccc21 |  | inactive |  |

| SMILES | activity change, negative = cytotoxicity | outcome | Potency |
| --- | --- | --- | --- |
| Cc1nnc(C(=O)NC(C)(C)c2nc(C(=O)NCc3ccc(F)cc3)c(O)c(=O)n2C)o1 | -7.1% |  |  |
| O=C(CCCN1CCN(c2ccccn2)CC1)c1ccc(F)cc1 |  | inactive |  |
| CCCc1ncc(C[n+]2ccccc2C)c(N)n1 |  | inactive |  |
| CC1(C)[C@@H]2CC[C@@]1(C)C(=O)C2 |  | inactive |  |
| CCC(=O)O[C@]1(C(=O)SCF)[C@H](C)C[C@H]2[C@@H]3C[C@H](F)C4=CC(=O)C=C[C@]4(C)[C@@]3(F)[C@@H](O)C[C@@]21C | 0.39% |  |  |
| C[C@@H]1C[C@H]2[C@@H]3CCC4=CC(=O)C=C[C@]4(C)[C@@]3(F)[C@@H](O)C[C@]2(C)[C@H]1C(=O)CO | 0.341% |  |  |
| Cc1[nH]c(=O)c(C#N)cc1-c1ccc2nccn2c1 |  | inactive |  |
| CC1(C)S[C@@H]2[C@H](N=CN3CCCCCC3)C(=O)N2[C@H]1C(=O)O |  | inactive |  |
| CCN1CCN(c2cc(-c3ccc(F)cc3)c3c(n2)CCCCCC3)CC1 |  | inactive [at 26.4 µM] |  |
| CC[N+](CC)(CC)CCOC(=O)C(C1CCCC1)C1CCCC1 |  | inactive |  |
| Cc1c(C)c2c(c(C)c1OC(=O)CCC(=O)OCCO)CC[C@@](C)(CCC[C@H](C)CCC[C@H](C)CCCC(C)C)O2 | -10% |  |  |
| Cc1c(C(=O)NN2CCCCC2)nn(-c2ccc(Cl)cc2Cl)c1-c1ccc(Cl)cc1 |  | inactive |  |
| CC(O)COc1ccccc1 (stereo not drawn) | 0.827% |  |  |
| Oc1c(Cl)cc(Cl)c(Cl)c1Cc1c(O)c(Cl)cc(Cl)c1Cl |  |  | 5.62 µM (active) |
| COc1nc(C)nc(Cl)c1NC1=NCCN1 |  | inactive |  |
| CN1CCCN=C1/C=C/c1cccs1 |  | inactive |  |
| CCCCN(CCN(CCCC)C(=O)N1CCOCC1)C(=O)N1CCOCC1 |  | inactive |  |
| O=C(O)CCc1nc(-c2ccccc2)c(-c2ccccc2)o1 | 3.03% |  |  |
| CC(=O)N[C@H]1[C@H]([C@H](O)[C@H](O)CO)OC(C(=O)O)=C[C@@H]1N=C(N)N | 1.41% |  |  |
